For 37 compounds, outcome and AC50 results are on record in PubChem BioAssay (EPA / NIEHS).

Structures are written as SMILES. Records with an inconclusive call do not appear. Where a structure was tested more than once in an assay, its records may differ in their call. The source made the active and inactive calls. How the source made its calls, unless noted: active means hit-call score of the fitted dose curve at least 0.9, where 1 is the maximum; inactive means score below 0.9.

Estrogen receptor (Homo sapiens), sequence (P03372 whole entry, looked up): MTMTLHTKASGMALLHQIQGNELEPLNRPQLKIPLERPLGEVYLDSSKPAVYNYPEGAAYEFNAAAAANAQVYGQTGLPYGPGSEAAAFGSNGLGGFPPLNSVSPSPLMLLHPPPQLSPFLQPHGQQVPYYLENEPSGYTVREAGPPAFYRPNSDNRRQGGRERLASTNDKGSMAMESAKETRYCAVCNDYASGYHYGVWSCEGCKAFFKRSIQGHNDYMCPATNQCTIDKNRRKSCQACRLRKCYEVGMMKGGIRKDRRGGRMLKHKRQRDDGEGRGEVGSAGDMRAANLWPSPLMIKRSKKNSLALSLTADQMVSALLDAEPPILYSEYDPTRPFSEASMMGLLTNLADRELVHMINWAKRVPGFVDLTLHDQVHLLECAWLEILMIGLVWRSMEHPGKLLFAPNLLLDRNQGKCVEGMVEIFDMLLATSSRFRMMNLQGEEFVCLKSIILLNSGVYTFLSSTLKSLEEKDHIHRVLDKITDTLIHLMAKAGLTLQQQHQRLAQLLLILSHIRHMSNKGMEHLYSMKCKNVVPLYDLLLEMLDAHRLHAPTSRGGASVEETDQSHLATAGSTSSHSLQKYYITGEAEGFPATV

Test system in the first experiment: not listed separately
Description: CCTE_Shafer_MEA_acute_cross_correlation_area: CCTE's Neural Acute Assay for Area of Cross Correlation, Shafer Lab (AID 2284024).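 Further: area under pooled inter-electrode spike cross-correlation near zero lag as percent change from own baseline; curves fitted for loss of cross-correlation area so actives lower synchrony.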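 On outcome: rat primary cortical neuron networks on 48-well MEA at DIV 13 or 15 with 40 min exposure.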 The method, boiled down: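 Rat cortical cultures, DIV 13/15, MEA; spikes detected at 8x rms noise (300-5000 Hz band-pass). Compound 0.03-40 uM, ≥3 wells each. Readout: % change in pooled inter-electrode cross-correlation area vs own baseline; DMSO negative control.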
For `O=C(CCCN1CCC(O)(c2ccc(Cl)cc2)CC1)c1ccc(F)cc1`, the call was inactive.

For the compound `CCCCC=O`, the outcome was inactive.

On to `CCCCc1oc2ccccc2c1C(=O)c1cc(I)c(OCCN(CC)CC)c(I)c1`, for which the compound was classed as inactive.

On to `CCCCCCCCCCCC`, for which the compound was classed as inactive.

`CN(C)CCOC(c1ccccc1)c1ccccc1`: the result was inactive.

Broadly, the AC50 is the concentration at which the activity in the assay is half-maximal. For `Oc1ccc(Cc2ccccc2O)cc1`, the AC50 was 8.12 nM (active).

Take `OCC(CO)(CBr)CBr`: the outcome was inactive.

For `Oc1c(Cl)cc(Cl)cc1Sc1cc(Cl)cc(Cl)c1O`, the outcome was inactive.

Turning to `CCC(C)c1ccccc1O` (stereo not given), the call was inactive.

In the case of `N=C(N)c1ccc(OCCCCCOc2ccc(C(=N)N)cc2)cc1`, the call was inactive.

`O=C1NS(=O)(=O)c2ccccc21`: the concentration at half-maximal activity (AC50) is 9.62 nM (active).

Regarding `CC(=O)Nc1ccc(O)cc1`, the outcome was inactive.

Test system in another experiment: not listed separately
Put plainly: CCTE_Shafer_MEA_acute_cross_correlation_HWHM: CCTE's Neural Acute Assay for Cross Correlation at Half Width at Half Maximum, Shafer Lab (AID 2284026).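 Further: percent change per well from pre-dose baseline in spike cross-correlogram half width; hits are a decrease in cross-correlogram half width relative to DMSO.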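 On outcome: spontaneous network firing of rat primary cortical neurons on multiwell microelectrode arrays.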 The method, boiled down: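 Read-out: half width at half maximum of action-potential cross-correlogram, percent change versus pre-treatment baseline, fitted in loss direction against DMSO. Rat cortical cultures, DIV 13 or 15, dosed 0.03-40 uM, 40-min recordings at 37 C.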
Consider `O=C(CCCN1CCC(O)(c2ccc(Cl)cc2)CC1)c1ccc(F)cc1`, for which the compound was classed as inactive.

Regarding `CCCCC=O`, the call was inactive.

Regarding `CCCCCCCCCCCC`, the result was inactive.

Regarding `Oc1ccc(Cc2ccccc2O)cc1`, the compound was classed as inactive.

As to `OCC(CO)(CBr)CBr`, the call was inactive.

`Oc1c(Cl)cc(Cl)cc1Sc1cc(Cl)cc(Cl)c1O`: the AC50 is 9.62 µM (active).

For `CCC(C)c1ccccc1O` (stereo not given), the half-maximal activity concentration (AC50) was 8.95 µM (active).

For `N=C(N)c1ccc(OCCCCCOc2ccc(C(=N)N)cc2)cc1`, the AC50 was 32 µM (active).

As to `O=C1NS(=O)(=O)c2ccccc21`, the compound was classed as inactive.

On to `CC(=O)Nc1ccc(O)cc1`, for which the compound was classed as inactive.

Test system in a further experiment: not listed separately
Put plainly: CCTE_Shafer_MEA_acute_synchrony_index: CCTE's Neural Acute Assay for Synchrony, Shafer Lab (AID 2284027).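 Further: network synchrony index of spontaneous spiking in primary rat cortical neurons on MEAs; fitted for loss of signal so actives lower synchrony relative to DMSO.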 The method, boiled down:
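Spontaneous firing of mature rat cortical networks is captured extracellularly on microelectrode arrays at 37 C, with wells needing ≥10 active electrodes. Each compound (0.03-40 uM) is judged by the change in synchrony index from baseline over 40 min.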
For the compound `O=C(CCCN1CCC(O)(c2ccc(Cl)cc2)CC1)c1ccc(F)cc1`, the result was inactive.

`CCCCC=O`: the result was inactive.

`CCCCc1oc2ccccc2c1C(=O)c1cc(I)c(OCCN(CC)CC)c(I)c1`: the compound was called inactive.

With `CCCCCCCCCCCC`, the result was inactive.

For the compound `CN(C)CCOC(c1ccccc1)c1ccccc1`, the call was inactive.

In the case of `Oc1ccc(Cc2ccccc2O)cc1`, the outcome was inactive.

As to `OCC(CO)(CBr)CBr`, the result was inactive.

Consider `Oc1c(Cl)cc(Cl)cc1Sc1cc(Cl)cc(Cl)c1O`, for which the half-maximal activity concentration (AC50) was 8.67 µM (active).

In the case of `CCC(C)c1ccccc1O` (stereo not given), the half-maximal activity concentration (AC50) is 7.45 µM (active).

On to `N=C(N)c1ccc(OCCCCCOc2ccc(C(=N)N)cc2)cc1`, for which the AC50 was 26.3 µM (active).

For `O=C1NS(=O)(=O)c2ccccc21`, the compound was called inactive.

`CC(=O)Nc1ccc(O)cc1`: the outcome was inactive.

A further experiment has as its target Estrogen receptor (Homo sapiens) (UniProt P03372). Put plainly: CCTE_Deisenroth_AIME_384WELL_LUC_Active: CCTE's 384-well Estrogen Receptor Transactivation Assay with AIME metabolic competence (ERTA luciferase; metabolism positive), Deisenroth Lab (AID 2284030; active means hit-call score of the fitted dose curve at least 0.9, where 1 is the maximum). The method, boiled down: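 Readout: bioluminescent luciferase induction in VM7Luc4E2 cells 24 hour after receiving medium from a 2 h rat hepatic S9 (induced, alginate microsphere) metabolism step. Concentrations 0.002 - 200 uM; activity scaled to 17beta-estradiol positive control.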
With `CCCCCCCCCC=CCC1CC(=O)OC1=O` (stereo not given), the outcome was inactive.

Regarding `COc1cc([N+](=O)[O-])ccc1N`, the outcome was inactive.

For `CCCCc1ccc2ccccc2c1S(=O)(=O)O`, the compound was called inactive.

Test system in the next experiment: not listed separately
Put plainly: CCTE_Shafer_MEA_dev_firing_rate_mean: CCTE's Neural Network Formation Assay for Mean Firing Rate, Shafer Lab (AID 2284031).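 Further: AUC of well mean spike rate recorded on DIV 5 7 9 and 12.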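 On AC50: curve fitted for loss of firing so AC50 reflects decreased mean firing rate.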 The method, boiled down:
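Developing rat cortical networks on MEA plates undergo 12-day compound exposure. Firing frequency, averaged across active electrodes, is integrated as area under the curve over four recording days, referenced to DMSO.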
Consider `O=C(CCCN1CCC(O)(c2ccc(Cl)cc2)CC1)c1ccc(F)cc1`, for which the concentration at half-maximal activity (AC50) is 390 nM (active).

As to `COC(=O)C(F)(F)C(F)(F)C(F)(F)C(F)(F)C(F)(F)F`, the compound was classed as inactive.

In the case of `FC(F)=C(F)C(F)(F)C(F)(F)C(F)(F)C(F)F`, the compound was classed as inactive.

With `Nc1ccn([C@@H]2O[C@H](CO)[C@@H](O)C2O)c(=O)n1` (stereo not given in full), the concentration at half-maximal activity (AC50) is 471 nM (active).

Regarding `CC(C)c1c(C(=O)Nc2ccccc2)c(-c2ccccc2)c(-c2ccc(F)cc2)n1CC[C@@H](O)C[C@@H](O)CC(=O)O`, the AC50 was 13 nM (active).

For `O=CC(F)(F)C(F)(F)C(F)(F)F`, the compound was called inactive.

`COC(=O)C(F)(F)C(F)(F)C(F)(F)F`: the result was inactive.

On to `OCC(F)(F)C(F)(F)C(F)(F)C(F)(F)C(F)(F)C(F)(F)C(F)(F)C(F)(F)C(F)(F)C(F)(F)C(F)(F)F`, for which the compound was called inactive.

As to `O=C(F)C(F)(F)C(F)(F)C(F)(F)C(F)F`, the result was inactive.

For `O=C(F)C(F)(F)C(F)(F)C(F)(F)C(=O)F`, the outcome was inactive.

`CN(C)CCOC(c1ccccc1)c1ccccc1`: the outcome was inactive.

For the compound `NC(C(F)(F)F)C(F)(F)F`, the compound was called inactive.

As for `O=P(O)(O)CCC(F)(F)C(F)(F)C(F)(F)C(F)(F)C(F)(F)C(F)(F)F`, the compound was called inactive.

Turning to `O=C(OC(=O)C(F)(F)C(F)(F)F)C(F)(F)C(F)(F)F`, the result was inactive.

Consider `O=C(CC(=O)C(F)(F)C(F)(F)C(F)(F)F)c1cccs1`, for which the compound was classed as inactive.

On to `CN(Cc1cnc2nc(N)nc(N)c2n1)c1ccc(C(=O)N[C@@H](CCC(=O)O)C(=O)O)cc1`, for which the AC50 was 123 nM (active).

With `O=C(O)CCC(F)(F)C(F)(F)C(F)(F)C(F)(F)C(F)(F)F`, the outcome was inactive.

On to `C=CC(F)(F)C(F)(F)C(F)(F)C(F)(F)F`, for which the result was inactive.

In the case of `O=C(O)C(F)(F)OC(F)(F)C(F)(F)OC(F)(F)C(F)(F)OC(F)(F)C(F)(F)C(F)(F)C(F)(F)F`, the call was inactive.

For `FCOC(C(F)(F)F)C(F)(F)F`, the outcome was inactive.

For the compound `O=P(O)(O)CCC(F)(F)C(F)(F)C(F)(F)C(F)(F)C(F)(F)C(F)(F)C(F)(F)C(F)(F)F`, the result was inactive.

With `CN(CCO)S(=O)(=O)C(F)(F)C(F)(F)C(F)(F)C(F)(F)C(F)(F)C(F)(F)C(F)(F)C(F)(F)F`, the call was inactive.

Consider `O=C(C=C(O)C(F)(F)F)C(F)(F)F`, for which the result was inactive.

As to `O=C1NS(=O)(=O)c2ccccc21`, the compound was classed as inactive.

Consider `CC(=O)Nc1ccc(O)cc1`, for which the compound was classed as inactive.

For `O=CC(F)(F)C(F)(F)C(F)(F)C(F)F`, the compound was classed as inactive.

Test system in a further experiment: not listed separately
Put plainly: CCTE_Shafer_MEA_dev_per_burst_spike_percent: CCTE's Neural Network Formation Assay for Percent of Spikes in a Burst, Shafer Lab (AID 2284032).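 On AC50: fitted as a decrease in burst spike percentage below DMSO baseline.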 The method, boiled down: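 Rat primary cortical neurons on 16-electrode MEA wells, dosed from plating day 0 for 12 days with renewal on DIV 5 and 9; spikes-in-bursts percentage averaged over bursting electrodes, collapsed as AUC across days 5, 7, 9, 12; loss direction versus DMSO.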
In the case of `O=C(CCCN1CCC(O)(c2ccc(Cl)cc2)CC1)c1ccc(F)cc1`, the AC50 was 4.18 µM (active).

For `COC(=O)C(F)(F)C(F)(F)C(F)(F)C(F)(F)C(F)(F)F`, the call was inactive.

As for `FC(F)=C(F)C(F)(F)C(F)(F)C(F)(F)C(F)F`, the result was inactive.

Consider `Nc1ccn([C@@H]2O[C@H](CO)[C@@H](O)C2O)c(=O)n1` (stereo not given in full), for which the concentration at half-maximal activity (AC50) was 0.341 µM (active).

As to `CC(C)c1c(C(=O)Nc2ccccc2)c(-c2ccccc2)c(-c2ccc(F)cc2)n1CC[C@@H](O)C[C@@H](O)CC(=O)O`, the AC50 is 0.00992 µM (active).

Consider `O=CC(F)(F)C(F)(F)C(F)(F)F`, for which the result was inactive.

Turning to `COC(=O)C(F)(F)C(F)(F)C(F)(F)F`, the outcome was inactive.

`OCC(F)(F)C(F)(F)C(F)(F)C(F)(F)C(F)(F)C(F)(F)C(F)(F)C(F)(F)C(F)(F)C(F)(F)C(F)(F)F`: the AC50 was 15 µM (active) and the compound was called inactive.

As for `O=C(F)C(F)(F)C(F)(F)C(F)(F)C(F)F`, the compound was classed as inactive.

Consider `O=C(F)C(F)(F)C(F)(F)C(F)(F)C(=O)F`, for which the compound was called inactive.

`CN(C)CCOC(c1ccccc1)c1ccccc1`: the AC50 is 10 µM (active).

With `NC(C(F)(F)F)C(F)(F)F`, the outcome was inactive.

For `O=P(O)(O)CCC(F)(F)C(F)(F)C(F)(F)C(F)(F)C(F)(F)C(F)(F)F`, the outcome was inactive.

In the case of `O=C(OC(=O)C(F)(F)C(F)(F)F)C(F)(F)C(F)(F)F`, the result was inactive.

As for `O=C(CC(=O)C(F)(F)C(F)(F)C(F)(F)F)c1cccs1`, the AC50 was 8.19 µM (active).

For `CN(Cc1cnc2nc(N)nc(N)c2n1)c1ccc(C(=O)N[C@@H](CCC(=O)O)C(=O)O)cc1`, the AC50 is 0.0318 µM (active).

As to `O=C(O)CCC(F)(F)C(F)(F)C(F)(F)C(F)(F)C(F)(F)F`, the result was inactive.

Consider `C=CC(F)(F)C(F)(F)C(F)(F)C(F)(F)F`, for which the result was inactive.

`O=C(O)C(F)(F)OC(F)(F)C(F)(F)OC(F)(F)C(F)(F)OC(F)(F)C(F)(F)C(F)(F)C(F)(F)F`: the compound was classed as inactive.

With `FCOC(C(F)(F)F)C(F)(F)F`, the compound was called inactive.

As to `O=P(O)(O)CCC(F)(F)C(F)(F)C(F)(F)C(F)(F)C(F)(F)C(F)(F)C(F)(F)C(F)(F)F`, the AC50 was 4.78 µM (active).

Take `CN(CCO)S(=O)(=O)C(F)(F)C(F)(F)C(F)(F)C(F)(F)C(F)(F)C(F)(F)C(F)(F)C(F)(F)F`: the compound was classed as inactive.

Regarding `O=C(C=C(O)C(F)(F)F)C(F)(F)F`, the outcome was inactive.

For the compound `O=C1NS(=O)(=O)c2ccccc21`, the compound was classed as inactive.

As to `CC(=O)Nc1ccc(O)cc1`, the outcome was inactive.

Consider `O=CC(F)(F)C(F)(F)C(F)(F)C(F)F`, for which the outcome was inactive.
